What was measured:
Format in all cases: functional
[1] = target: Solute carrier family 2, facilitated glucose transporter member 1 (Homo sapiens) (UniProt P11166); assay: ST_JUDE_LEISH: Cytotoxicity at 2uM final concentration against transgenic Leishmania Mexicana promastigotes LmGLUT1 that are glucose transport deficient and complemented with the human glucose transporter GLUT1. Activity is measured by DNA content using SYBR green in vitro
[2] = target: Hexose transporter 1 (Plasmodium falciparum) (UniProt O97467); assay: ST_JUDE_LEISH: Cytotoxicity at 2uM final concentration against transgenic Leishmania Mexicana promastigotes LmPfHT that are glucose transport deficient and complemented with the Plasmodium falciparum hexose transporter. Activity is measured by DNA content using SYBR green in vitro
[3] = target: Glucose transporter (Leishmania mexicana) (UniProt O61059); assay: ST_JUDE_LEISH: Cytotoxicity at 2uM final concentration against transgenic Leishmania Mexicana promastigotes LmGT2 that are glucose transport deficient and complemented with the L. Mexicana glucose transporter 2. Activity is measured by DNA content using SYBR green in vitro

Sequence of Solute carrier family 2, facilitated glucose transporter member 1 (Homo sapiens) (P11166 whole entry): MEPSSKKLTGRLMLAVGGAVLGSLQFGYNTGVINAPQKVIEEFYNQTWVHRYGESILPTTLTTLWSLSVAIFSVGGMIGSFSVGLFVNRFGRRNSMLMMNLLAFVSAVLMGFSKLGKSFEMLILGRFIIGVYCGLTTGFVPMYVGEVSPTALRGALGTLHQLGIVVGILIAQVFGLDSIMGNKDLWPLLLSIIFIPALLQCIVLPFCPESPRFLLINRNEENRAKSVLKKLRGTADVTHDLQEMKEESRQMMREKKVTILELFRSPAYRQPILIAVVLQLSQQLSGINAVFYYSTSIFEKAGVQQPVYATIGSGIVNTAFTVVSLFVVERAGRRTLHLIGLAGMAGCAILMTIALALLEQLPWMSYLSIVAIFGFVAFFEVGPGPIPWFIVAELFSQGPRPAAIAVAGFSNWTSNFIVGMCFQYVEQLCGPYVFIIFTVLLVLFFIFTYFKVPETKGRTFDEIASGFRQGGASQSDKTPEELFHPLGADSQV

Compound | inhibition [1] | inhibition [2] | inhibition [3]
O=C(NCC1CC1)C1CCN(C(c2ccccc2)c2ccc(Cl)c(Cl)c2)CC1 (stereo not drawn) | -0.49% | 1.49% | 0.06%
O=C(CC(=O)Nc1cc(Cl)cc(Cl)c1)Nc1cc(Cl)cc(Cl)c1 | -1.77% | -3.47% | 0.68%
CC1(C)N=C(NC(=O)c2cc([N+](=O)[O-])cc([N+](=O)[O-])c2)N=C(N)N1OCc1cccc2ccccc12 | -1.97% | -0.29% | -0.37%
COc1ccc(C=NN=c2cc(C)[nH]c3c(C)cccc23)c2ccccc12 | 1.53% | 1.31% | 5.67%
CCc1cc([C@H]2O[C@@H](n3cnc4c(NCC(c5ccccc5)c5ccccc5)nc(NCCNc5ccccn5)nc43)[C@H](O)[C@@H]2O)on1 | -1.61% | -0.53% | -2.53%
CCCc1cc(C)ccc1OCCCON1C(N)=NC(N)=NC1(C)C | 31.1% | 45.5% | 25.9%
C[C@H](Cc1ccc(C[C@@H](C)NC[C@H](O)c2cccc(Cl)c2)cc1)NC[C@H](O)COc1ccccc1 | 1.99% | 1.95% | 3.59%
O=C(NC1CCCCC1)c1csc(C2CCCN(C(=O)c3ccc(O)c(-c4cccc(C(F)(F)F)c4)c3)C2)n1 (stereo not drawn) | 0.87% | 1.44% | -0.33%
O=C(CC1NC(=O)c2ccccc21)Nc1ccc(-c2cccc(-c3nc4cc(C(F)(F)F)ccc4[nH]3)c2)cc1 (stereo not drawn) | 1.2% | 2.78% | 0.79%
O=C(NCCCN1CCCCC1)c1ccc(Nc2nccc(Nc3ccc(Oc4ccccc4)cc3)n2)cc1 | 10.4% | 8.47% | 7.37%
CN(C)CCCNc1ncnc2c1[nH]c1ccc(F)cc12 | 7.06% | 7.08% | 7.71%
CC(C)CCn1c(Sc2ccc(C#N)c([N+](=O)[O-])c2)nnc1-c1ccc(Cl)cc1 | 10.1% | 9.73% | 4.99%
O=C(Cn1c(CCc2cccc(F)c2F)nc(=O)c2ccccc21)N(Cc1ccc(-c2ccc(C(F)(F)F)cc2)cc1)C1CCN(C2CCSCC2)CC1 | 1.28% | -2.32% | 3.92%
O=C(NCCc1ccccc1)N(Cc1cccc(-c2ccc(CNCc3ccc4c(c3)OCO4)cc2)c1)C1CCN(Cc2ccccc2)CC1 | 1.17% | 2.76% | 1.29%
C[C@@H](C(=O)N1CCOCC1)N1CC[C@H](NS(=O)(=O)c2ccc3ccnc(N)c3c2)C1=O | -1.02% | -1.24% | -4.28%
COc1ccc2nccc([C@@H](O)CN3CCC(NCC(O)Cc4ccccc4)CC3)c2c1 (stereo partly drawn) | -0.38% | -3.2% | 1.51%

Compound | inhibition [1] | inhibition [2] | inhibition [3]
O=C(Nc1ccc2c(c1)CCN2C1CCN(Cc2csc3ccccc23)C1)c1ccco1 (stereo not drawn) | 2.05% | 2.08% | 1.45%
CC(C)C[C@@H](/C=N/N1CC(=O)NC1=O)NC(=O)[C@H](CC(C)C)NC(=O)c1ccc(OCCN2CCOCC2)cc1 | -0.34% | 2.99% | 1.11%
CN(C(=O)c1snnc1-c1ccccc1)C1CCN(CCCCCNC(=O)/C=C/c2ccc(Cl)c(Cl)c2)CC1 | 3.47% | 0.39% | 3.46%
Cc1ccc(C)c(Cn2ccc3nc(Cl)nc(Cl)c32)c1 | 7.99% | 5.11% | 0.45%
CC(C)(C)c1ccc(CN2CCC(NC(=O)c3ccc(-c4cccc(F)c4)s3)CC2)cc1 | -0.34% | -2.33% | 2.67%
COc1ccc2nccc([C@@H](O)CN3CCC(NCCOc4ccc(F)cc4Cl)CC3)c2c1 | 9.75% | 11.6% | 4.96%
Cc1cccc2nc(-c3ccc(-c4ccc(CNCc5cccc(N)c5)cc4)cc3)[nH]c12 | 24.1% | 30.9% | 14.9%
Cc1[nH]c(C)c(-c2ccc(Oc3ccc(Cl)cc3)cc2)c(=O)c1C | 11.4% | 30.5% | 1.29%
Cc1cccc(-c2nc3[nH]c(=O)cc(NC(=O)C(C)C)n3n2)c1 | -2.8% | -2.49% | -1.3%
CCCCCCc1cc2cc(-c3csc(C=Cc4ccccc4)n3)c(=O)oc2cc1O | 9.95% | 10.6% | 9.7%
Cc1cc2c(cc1C(F)(F)F)N(C(=O)Nc1cc(C(=O)NC3CCN(Cc4ccccc4)C3)cc(C(F)(F)F)c1)CC2 (stereo not drawn) | 6.43% | 6.1% | 7.35%
CN1CCC(C(=O)Nc2ccc(-c3cccc(-c4nc5cc(F)ccc5[nH]4)c3)cc2)CC1 | 8.95% | 9.27% | 8.51%
COc1ccc(-c2cccc(NC(=O)c3ccc(C#N)cc3)c2)cc1CN(C)CCN(C)C | 2.8% | 2.9% | 0.41%
CC(C)CNC(=O)c1cncc(-c2ccc(CN3CCC(N4CCCC4)CC3)cc2)c1 | 1.79% | 1.64% | 2.41%
Cc1cccc2nc(-c3cccc(-c4ccc(NC(=O)CS(C)(=O)=O)cc4)c3)[nH]c12 | -0.47% | 3.33% | 3.81%
